MARV entry inh = blocks Marburg virus binding to or entry into cells. AID 540276. Marburg virus pseudotyped entry inhibition, cell reporter. actives 1.8% (n = 300,000). Potency, µM (top dose mostly 37.8 µM), inactives show at the highest dose activity change, negative = inhibition, usual class: inhibitors; calls by dose curve; tested in HEK293 cells
LASV entry inh = blocks Lassa virus binding to or entry into cells; Lassa virus pseudotype entry inhibition, cell reporter; Potency, µM (titrated, usually from 37.9 µM), without a hit: at the highest dose activity change, negative = inhibition, usual class: inhibitors; actives 1.2% (n = 300,000); AID 540256; calls by dose curve; tested in HEK293 cells; further: nearly all actives have a fitted effect of over 50% in size
FMDV inh = antivirals against foot and mouth disease virus; FMDV antiviral cell-based qHTS; actives 1.2% (n = 410,000); Potency, µM (titrated, usually from 57.9 µM), without a hit: top-dose activity change, negative = inhibition, hits mostly inhibitors; AID 1159524; calls by dose curve; tested in HEK293T cells; further: read-out not given here; nearly all actives have a fitted effect of over 45% in size
RE007 growth inh = less growth of the S. pombe RE007 Vpr strain. S. pombe RE007 Vpr strain, BacTiter-Glo ATP luminescence, 24 h. Potency, µM (top dose mostly 92.2 µM), inactives show at the top dose activity change, negative = less growth, usual class: inhibitors. actives 0.21% (n = 360,000). AID 651644; active means well fitted falling curve with a large enough effect; inconclusive means small, poorly fitted or top-dose-only effect; inactive means no such curve, though single readings can be large or run the other way; further: nearly all actives have a fitted effect of over 50% in size
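Fission yeast RE007 carrying one integrated HIV-1 vpr copy, seeded at OD 0.01 in PMG+AL medium with 23 nL pinned compound. Grown 24 h at 30 degrees; viability read by BacTiter-Glo luminescence after 5 min.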
HCV inhibitor = HCV inhibition; actives 3.4% (n = 340,000); Potency, µM (top dose mostly 41.8 µM), without a hit: at the highest dose activity change, negative = inhibition, hits mostly inhibitors; Huh7.5.1 HCVcc-Cre infection, luciferase reporter, 44 h; AID 651820
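HCVcc-Cre virus at an moi near 0.5 was added right after compound to cells cultured 4 h from seeding (1,000 cells/well). Luciferase activity was determined 44 h later, 15 min after substrate addition at RT.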
Sm TGR inh = blocks Schistosoma mansoni thioredoxin glutathione reductase. actives 3% (n = 360,000). Potency, µM (top dose mostly 114 µM), for inactives: top-dose activity change, negative = inhibition, most hits filed as inhibitors. Q962Y6. purified TGR, DTNB reduction, TNB absorbance 405 nm. AID 485364; further: nearly all actives have a fitted effect of over 60% in size
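TGR 20 nM + NADPH 100 uM (dispensed conc.), cpd preinc 15 min RT; start with NADPH (500 uM addition) then DTNB (15 mM addition). Kinetic TNB absorbance, 405 nm filter. Four-parameter Hill fit across titration.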
Active calls of the source: *; ? = inconclusive; / = not tested or not shown; [ ] = another dose, or the depositor's remark. Hits are enriched below; roughly 7.2% of the tested compounds scored in any of these assays. Unless noted, the call rests on the fitted dose curve; in most records, active means well fitted curve in the direction sought with a large enough effect; inconclusive means small, poorly fitted or top-dose-only effect, or another doubt; inactive means no such curve, though single readings can be large; an effect the other way counts as inactive or inconclusive. On the % scale 0 is the no-effect control and ±100 the full control effect; potency means the concentration at half of the fitted maximal effect.

SMILES | MARV entry inh | LASV entry inh | FMDV inh | RE007 growth inh | HCV inhibitor | Sm TGR inh
COc1ccc(C(=O)CC(=O)c2ccccc2)cc1 | -24.7%[46.1 µM] | ? | 38.8% | ? | -9.6% | /
O=C(Nc1nnc(C2=COCCO2)o1)c1cccc([N+](=O)[O-])c1 | 5.8% | 15.2% | -15.9% | 17.2% | 17.8% | 4.6%
CC(=O)NC(c1ccc(C(C)C)cc1)c1ccc2cccnc2c1O (centres undefined) | ? | ? | -24.5% | ? | 8.91µM* | -0.3%
CCOC(=O)N1CC=C2C(C#N)=C(N)C(C#N)(C#N)[C@H](c3cccs3)C2C1 (some centres undefined) | ? | -14.4% | ? | 7.7% | -12.7% | -22.2%
CCc1ccc(CN(Cc2ccco2)C(=O)COc2ccccc2Cl)cc1 | ? | -10.3%[46.1 µM] | -19.0% | / | / | -9.9%
Cc1ccc(-c2nc(P(=O)(c3ccccc3)c3ccccc3)c(N3CCOCC3)o2)cc1 | 10.3µM* | ? | -26.2% | 13.8% | ? | 5.6%
C=CCc1cc(C=C2C(=O)NC(=O)NC2=O)cc(OC)c1OCc1ccc(C(=O)O)cc1 | / | / | -16.4% | 0.8% | 18.2% | ?
O=C1OC(Nc2ccc3c(c2)OCO3)c2ccccc21 (centres undefined) | -23.9% | -4.2% | ? | -5.2% | ? | 8.91µM*
COC(=O)/C(=C/c1cn(C(C)=O)c2ccccc12)[N+](=O)[O-] | 20.9%[14.2 µM] | -0.3% | -28.0% | -6.8% | 6.9% | 3.55µM*
COc1ccc(CN2CCN(Cc3ccccc3OC)CC2)cc1 | / | / | -22.6% | -27.8% | 5.7% | 21.8%
COc1ccc(Cl)cc1NC(=S)NCCc1ccc(S(N)(=O)=O)cc1 | ? | ? | -27.6% | 11.1% | -27.0% | 2.82µM*
Cc1cccc(NC(=O)Cn2c(=O)n(CC3CCC(C(=O)NCCc4ccccc4)CC3)c(=O)c3ccccc32)c1C (centres undefined) | -24.8%[46.1 µM] | 13.4%[46.1 µM] | 2.0% | / | / | 2.7%
CCN(Cc1ccccc1)Cc1c(O)ccc2c(=O)c(-c3ccc(Cl)cc3)coc12 | -0.4%[46.1 µM] | ? | 10.5% | / | / | -14.4%
CC1(C)CC2CC(C)(CN2c2ncnc3ccccc23)C1 (centres undefined) | ? | -29.8% | / | -3.4% | 11.2µM* | -2.0%
COc1cc(-c2nc3sccn3c2Nc2c(C)cccc2C)ccc1O | ? | -32.0%[46.1 µM] | -1.5% | / | / | 1.12µM*
O=C(CCc1ccccc1)N1CCc2c([nH]c3ccccc23)C1c1ccc(F)cc1 (centres undefined) | / | ? | 2.2% | / | / | 47.8%
COc1ccc(CCNC(=O)C(=O)NCC2CCCN2S(=O)(=O)c2cc(C)ccc2C)cc1 (centres undefined) | ? | 11.2µM* | ? | 8.4% | ? | 5.5%
COc1ccccc1N1CCN(c2nc(CNC(=O)c3ccccc3F)nc3ccccc23)CC1 | / | / | 0.3% | / | / | /
COc1cccc(OCc2cc(=O)n3c(-c4ccccc4)csc3n2)c1 | ? | 10.3%[46.1 µM] | -4.2% | / | / | -7.8%
CCCCOc1c(Cl)cc(C(=O)N(Cc2ccc(C)o2)C2CCS(=O)(=O)C2)cc1Cl (centres undefined) | ? | -1.7%[46.1 µM] | ? | / | / | -2.5%
O=C1OC(Nc2ccc(F)c([N+](=O)[O-])c2)c2ccccc21 (centres undefined) | ? | ? | -6.1% | -2.2% | 5.9% | -0.6%
O=C(N/N=C1\C[C@@H](O)[C@@H](O)[C@@H]2[C@@H]3C(=O)N(Cc4ccc5c(c4)OCO5)C(=O)[C@@H]3CC[C@H]12)OCc1ccccc1 | -2.2%[14.2 µM] | / | / | / | / | /
CN1C/C(=C/c2ccsc2)C(=O)/C(=C/c2ccsc2)C1 | 5.01µM* | ? | 28.2µM* | -22.4% | ? | ?
Nc1c(Cl)ncnc1N/N=C/c1ccccn1 | ? | 2.51µM* | -9.9% | ? | ? | ?
CCCCSCCCNC(=O)c1cn(C)c2ccc(S(=O)(=O)N3CCCCCC3)cc2c1=O | 10.4%[46.1 µM] | -4.7%[46.1 µM] | -5.3% | / | / | -1.3%
SMILES | MARV entry inh | LASV entry inh | FMDV inh | RE007 growth inh | HCV inhibitor | Sm TGR inh
Cc1ccc(C)c(N2CCN(C(=O)CN3C(=O)CSc4c3c(C)nn4-c3ccccc3)CC2)c1 | / | 10.8%[46.1 µM] | 35.5µM* | / | / | -12.1%
Cc1ccc(NC(=O)c2csc(-c3ccccc3)c2C)cc1 | 13µM* | 6.51µM* | ? | 9.0% | -1.7% | -3.4%
COc1ccc(Cl)cc1NC(=O)c1cn(C2CCCCC2)c(=O)c2c1c1ccccc1n2C | 9.7%[46.1 µM] | ? | -15.9% | / | / | 4.9%
COc1ccc(C(=O)CCNc2ccc(F)cc2)cc1 | 21.8% | 8.9% | 53.8% | -5.4% | ? | 3.16µM*
COc1ccc(CN2[C@@H](CC(C)=O)c3ccc(/C=C/C(C)=O)cc3S2(=O)=O)cc1 | / | / | 31.6µM* | -10.8% | ? | /
COc1ccc(-c2cc(C(F)(F)F)nc(S(=O)(=O)CCC(=O)N3CCOCC3)n2)cc1 | ? | ? | -10.7% | -13.6% | -17.4% | 28.2µM*
O=C(NC(=S)Nc1ccccc1)c1csnn1 | 10.4% | -1.4% | / | -4.3% | 4.2% | 14.1µM*
CCCCC(=O)NC(c1ccc([N+](=O)[O-])cc1)c1c(O)ccc2ccccc12 (centres undefined) | ? | ? | 20µM* | 3.7% | ? | -13.4%
Cc1cc(NC(=O)c2cn(C3CCCCC3)c(=O)c3c2c2ccccc2n3C)no1 | / | / | ? | 5.9% | 11.2µM* | 12.1%
CCCOC(=O)CSC1=C(C#N)C(c2ccccc2Cl)CC(=O)N1 (centres undefined) | / | / | -21.5% | -1.2% | 31.6µM* | 0.0%
O=C(Nc1cccc(Cl)c1)C1C2CCC3C(CCC21)C3(Cl)Cl (centres undefined) | ? | ? | 39.8µM* | -9.5% | ? | -12.8%
Cc1ccc(/C=N/Nc2nc3ccccc3s2)o1 | ? | 3.16µM* | -39.3% | -5.1% | -2.2% | -12.2%
O=C1CC(c2nc3ccccc3[nH]2)CN1c1cccc(Cl)c1 (centres undefined) | 13.2%[46.1 µM] | -1.9%[46.1 µM] | 0.0% | / | / | -0.7%
COc1cc(CNCCc2ccc(S(N)(=O)=O)cc2)ccc1OCc1ccc(Cl)cc1 | ? | ? | ? | 10.1% | 4.47µM* | 0.0%
Cc1ccc(NS(=O)(=O)c2c(C)nc3sccn3c2=O)c(Cl)c1 | 6.2%[46.1 µM] | 19.9%[46.1 µM] | 18.7% | / | / | 2.5%
O=C(O)c1cccc2c1C(=O)c1ccc(-c3ccc(F)cc3OCc3ccccc3)cc1S2(=O)=O | / | / | 39.0% | 4.8% | -6.4%[8.37 µM] | 31.6µM*
CC(C)Cn1cc(NC(=O)N2CCN(c3ccc(F)cc3)CC2)c2ccccc2c1=O | / | ? | -23.9% | / | / | -7.2%
CN1CCN(Cc2cccc(Oc3ccc(Cl)cc3)c2)CC1 | ? | 2.4% | / | -26.9% | ? | 7.3%
Cc1cc(-c2ccnc(-n3ncc(C(=O)NCc4cccnc4)c3C3CC3)n2)c(C)s1 | / | / | -11.9% | / | / | /
COc1cccc(CNC(=O)CCCn2c(=O)c3cccn3c3ccc(F)cc32)c1OC | / | -1.4%[46.1 µM] | -20.8% | / | / | -12.1%
Cc1ccc(-n2ncc3c(NCCc4ccccc4)ncnc32)cc1 | / | -1.3%[46.1 µM] | 36.3% | / | / | 2.2%
COc1ccccc1-c1cncnc1NCCNC(C)=O | / | / | -10.3% | / | / | /
